The test system of the experiment is HEK293 WT BDD-FVIII-Gluc. Briefly: secreted FVIII-Gluc luciferase Z-score vs DMSO control; higher = more FVIII-Gluc secretion. Conditions: 5 µM. Here is the method:
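Natural plant-compound library (480 compounds, ST catalogue IDs) screened on HEK293 cells stably expressing WT BDD-FVIII-Gaussia luciferase fusion at 5 µM. Secreted Gluc activity in the medium is given as a Z-score relative to DMSO controls.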
On to `CC(=O)Oc1ccc(/C=C/C(=O)CC2OC(Oc3cc(OC(C)=O)c4c(c3)O[C@@H](c3ccc(OC(C)=O)cc3)CC4=O)C(OC(C)=O)C(OC(C)=O)C2OC(C)=O)cc1` (stereo not given in full), for which the “secreted FVIII-Gluc luciferase Z-score” value turned out to be 0.201. For `COc1cc2c(C)c3c4c(cc(OC)c(OC)c4c2cc1OC)CCN3C` the value was -1.2. For `N=C(N=C(N)N)N1CCOCC1` the value was 0.384; for `COc1ccc2c(c1OC)C(=O)O[C@H]2[C@H]1c2c(cc3c(c2OC)OCO3)CCN1C`, 0.932; for `Cc1cc(O)c2c(c1)C(=O)c1cccc(O)c1C2=O`, 0.974. Take `COc1cc2c(Cc3c4c5c(cc(OC)c(OC)c5c5c(OC)c(OC)ccc35)CCN4C)c3c4c(cc(OC)c(OC)c4c2cc1OC)CCN3C`: the “secreted FVIII-Gluc luciferase Z-score” value was -0.165.

Take `C=C1C(=O)OC2C[C@@]3(C)CCCC(=C)[C@@H]3CC12` (stereo not given in full): the “secreted FVIII-Gluc luciferase Z-score” value was -0.82. As for `Nc1ncnc2c1ncn2C1OC(CO)C(O)C1OP(=O)(O)O` (stereo not given), the “secreted FVIII-Gluc luciferase Z-score” value is -0.295. Take `O=c1cc[nH]c(=S)[nH]1`: the “secreted FVIII-Gluc luciferase Z-score” value came to 0.275.

`O=c1ccn([C@@H]2O[C@H](CO)[C@@H](O)[C@H]2O)c(=O)[nH]1`: the “secreted FVIII-Gluc luciferase Z-score” value was found to be 0.943. For `COc1ccc2c(OC)c3ccoc3nc2c1OC`, the “secreted FVIII-Gluc luciferase Z-score” value worked out at 0.816. Under `C=CC1CN2CCC1CC2C(O)c1ccnc2ccc(OC)cc12` (stereo not given) stands -0.00699. Take `NC(=O)NCCC[C@H](N)C(=O)O`: the “secreted FVIII-Gluc luciferase Z-score” value was -0.102. Consider `C[C@@H]1C(=O)O[C@H]2[C@@H](O)[C@@]34[C@H]5CC(C(C)(C)C)[C@]36[C@@H](OC(=O)[C@@H]6O)O[C@@]4(C(=O)O5)[C@@]12O` (stereo not given in full), for which the “secreted FVIII-Gluc luciferase Z-score” value turned out to be 0.119. With `COc1ccccc1-c1cc(=O)c2cc(O)ccc2o1`, the “secreted FVIII-Gluc luciferase Z-score” value is 0.281. As for `NC(Cc1cnc[nH]1)C(=O)O` (stereo not given), the “secreted FVIII-Gluc luciferase Z-score” value is 0.443. For `COC(=O)C1(O)CC(O)C(NC(C)=O)C(C(O)C(O)CO)O1` (stereo not given) the value was 0.68.

Consider `CN1CCc2cccc3c2C1Cc1ccc(O)c(O)c1-3` (stereo not given), for which the “secreted FVIII-Gluc luciferase Z-score” value is -0.131.

Turning to `COc1cc(-c2cc(=O)c3ccccc3o2)ccc1O`, the “secreted FVIII-Gluc luciferase Z-score” value came out at 1.57. Under `COc1ccc2[nH]cc(CCNC(C)=O)c2c1` stands 0.108.

Turning to `O=C1OC(=O)C2C3CCC(O3)C12` (stereo not given), the “secreted FVIII-Gluc luciferase Z-score” value was -0.862. Take `COC1C(O)C(O)C(O)C(O)C1O` (stereo not given): the “secreted FVIII-Gluc luciferase Z-score” value came to 0.358. Regarding `COc1ccc2c(c1OC)C(Cc1ccccc1)N1CCc3cc4c(cc3C1=C2)OCO4` (stereo not given), the “secreted FVIII-Gluc luciferase Z-score” value turned out to be 0.115. For the molecule `CC(C)CC(N)C(=O)O` (stereo not given), the “secreted FVIII-Gluc luciferase Z-score” value was 0.117. For `C=C(CO)C1Cc2c(ccc3c2OC2COc4cc(OC)c(OC)cc4C2C3=O)O1` (stereo not given) the value was -1.91.
